The panel holds about 83,000 compounds, 20% with a hit somewhere; the sample as a whole holds those more often.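 For each line, cells grew in 96-well plates with the test compound present at a single concentration for 48 hours.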 A number with no mark means an inactive call. Activity calls are given as the source filed them. The calls were made as follows: active = growth percent below 10; inactive = the rest.
system: 786-0 renal; test: NCI-60 one-dose screen, 48 h (100 = growth as untreated, 0 = no growth, -100 = all killed); settings: 10 µM unless noted

**Q.** O=c1[nH]c(=O)n(Cc2ccc(F)cc2)cc1F was tested. Which growth did it give?
**A.** 105% [50 µM]

**Q.** Which growth does the source give for CC(=O)Nc1ccccc1-c1n[nH]c(=O)[nH]c1=O here?
**A.** 98.4%

**Q.** How did the growth turn out when CCOC(=O)c1[nH]c2cc(Cl)ccc2c1[C@@H](C(=O)NC(C)(C)C)N(CC)C(=O)CCCCC#Cc1cccc2c1CN(C1CCC(=O)NC1=O)C2=O (some centres not stated) was run?
**A.** 13.5%

**Q.** NS(=O)(=O)c1ccc(C(=O)N/N=C(\CS(=O)(=O)c2ccccc2)c2cc3cc(Br)ccc3o2)cc1 was tested. Which growth did it give?
**A.** 101%

**Q.** Which growth does the source give for O=C1Nc2ccc(Cl)cc2/C1=N/N=C(c1ccccc1)c1ccccc1 here?
**A.** 102%

**Q.** Cc1c(C(=O)Nc2nc(-c3ccccc3)cs2)nnn1-c1cccc2ccccc12 was tested. Which growth did it give?
**A.** 79.8% [50 µM]

**Q.** With COc1ccc(NS(=O)(=O)c2ccc(-c3cnc(C4CC4)o3)cc2)cc1 as the molecule, how does the growth read?
**A.** 81.3%

**Q.** With O=c1[nH]c(-c2ccncc2)nc2sc3c(c12)CCCCCC3 as the molecule, how does the growth read?
**A.** 80.4%

**Q.** Which growth does the source give for CC(C)OC1=C(Cl)C(=O)c2ccccc2C1=O here?
**A.** 108%

**Q.** Which growth does the source give for O=c1nc(NO)[nH]c(=O)n1Cc1ccccc1 here?
**A.** 101%

**Q.** COc1c(O)c2c3c(c1OC)-c1ccccc1CC3N(S(=O)(=O)c1ccc(C)cc1)CC2 (configuration not stated) was tested. Which growth did it give?
**A.** 75.8%

**Q.** For Fc1c[c-]c(-c2ccccn2)c(F)c1.Fc1c[c-]c(-c2ccccn2)c(F)c1.[Cl][Pt+].[Cl][Pt+].c1ccc([PH+](C[PH+](c2ccccc2)c2ccccc2)c2ccccc2)cc1, which growth is on record?
**A.** 31.8%

**Q.** Which growth does the source give for O=C(c1ccc2ncc(-c3nc(NC4CC4)ncc3F)n2c1)N1CCOCC1 here?
**A.** 9.09% (active)

**Q.** For CCN1CCN(C(=S)SCC(=O)Nc2nc3ccc(OC)cc3s2)CC1, which growth is on record?
**A.** 107%

**Q.** How did the growth turn out when COc1ccc(-c2nc3sc(C)nn3c2-c2nc3cc(C)c(C)cc3[nH]2)cc1 was run?
**A.** 98.4%

**Q.** CCCCC1COc2cccc3c(SCC(=O)N(C)c4cccc5ccccc45)cc[n+]1c23 (configuration not stated) was tested. Which growth did it give?
**A.** 98.3%

**Q.** O=C1NC(=O)C(CSc2ccccc2)(c2ccccc2)N1 (configuration not stated) was tested. Which growth did it give?
**A.** 103%

**Q.** With O=C1c2ccccc2-c2nnc(-c3ccc(Br)cc3)cc21 as the molecule, how does the growth read?
**A.** 82.3%

**Q.** Which growth does the source give for O=c1c2cc(F)ccc2oc2c(NCCNCCO)nc3ccccc3c12 here?
**A.** 42%

**Q.** With CCCCCn1c(=N)n(CC(O)COc2cccc(C)c2)c2ccccc21 (configuration not stated) as the molecule, how does the growth read?
**A.** 32.6%

**Q.** With Cc1ccccc1-n1nnc(C(=O)Nc2ccc(-c3ccccc3)cn2)c1C as the molecule, how does the growth read?
**A.** 62.1% [50 µM]

**Q.** O=C(N/N=C/c1ccc(OC(F)F)c(OC2CCCC2)c1)c1cnn2c1NC(c1ccccc1)C2 (configuration not stated) was tested. Which growth did it give?
**A.** 89.2%

**Q.** Which growth does the source give for O=C(NCc1ccc(F)cc1)C1CN(c2ccc(Cl)cc2)N(c2ccc(Cl)cc2)C1=O (configuration not stated) here?
**A.** 79.1%

**Q.** How did the growth turn out when O=C1CCC(N2Cc3c(C#CCCCNC(=O)c4cc5c(o4)C(=O)c4ccccc4C5=O)cccc3C2=O)C(=O)N1 (configuration not stated) was run?
**A.** 49.7%

**Q.** With Nc1cccc2c(=S)c3ccccc3[nH]c12 as the molecule, how does the growth read?
**A.** 106%

**Q.** Which growth does the source give for Cc1ccc(NS(=O)(=O)c2ccc(-c3cnc(C4CC4)o3)cc2)cc1 here?
**A.** 50.8%

**Q.** Which growth does the source give for N#Cc1c(-c2cccc(F)c2)cc(-c2ccc(Br)s2)[nH]c1=O here?
**A.** 96.3%

**Q.** For O=C1c2ccccc2-c2cn(Cc3ccccc3)c3cccc(c23)C1c1cccnc1 (configuration not stated), which growth is on record?
**A.** 52.2%

**Q.** For COc1cc2cc(Oc3ccc(NC(=O)Nc4cccc(C(F)(F)F)c4)cc3)c(C)nc2cc1OCCN1CCCCC1, which growth is on record?
**A.** -83.7% (active)

**Q.** How did the growth turn out when CCC(=O)Nc1nnc(Cc2ccc(OC)c(OC)c2)s1 was run?
**A.** 9.21% (active)

**Q.** O=c1[nH]c(=S)c2c(n1CCCO)CCC2 was tested. Which growth did it give?
**A.** 102%

**Q.** For CC(C)(C)[Si](C)(C)OC1[C@@H](COC(=O)NC(=O)CCl)O[C@@H](n2cnc3c(N)ncnc32)[C@H]1O[Si](C)(C)C(C)(C)C (some centres not stated), which growth is on record?
**A.** 4.11% (active)

**Q.** Cc1ccccc1-n1nnc(C(=O)Nc2nc(-c3ccccc3)c(-c3ccccc3)s2)c1C was tested. Which growth did it give?
**A.** 87.4% [50 µM]

**Q.** How did the growth turn out when Oc1ccc2ccccc2c1C1NN=C(c2ccccc2)S1 (configuration not stated) was run?
**A.** 6.82% (active)

**Q.** For CCCCCCCC/C=C\CCCCCCCCOc1cccc(CC(=O)NCC[N+]2(C)CCOCC2)c1, which growth is on record?
**A.** 94.9%

**Q.** CCC(C)Oc1cc(/C=N/NC(=O)c2cnn3c2NC(c2ccccc2)C3)ccc1OC (configuration not stated) was tested. Which growth did it give?
**A.** 47.6%

**Q.** COc1ccc(OC2=CC(=O)c3ccc(C)nc3C2=O)cc1 was tested. Which growth did it give?
**A.** 109%

**Q.** With COc1ccc(/C=C2\SC(=O)N(CN3CCN(c4cc5c(cc4F)c(=O)c(C(=O)O)cn5C4CC4)CC3)C2=O)cc1 as the molecule, how does the growth read?
**A.** 93.1%

system: COLO 205 colon; test: as above; settings: 10 µM unless noted

**Q.** With O=c1[nH]c(=O)n(Cc2ccc(F)cc2)cc1F as the molecule, how does the growth read?
**A.** 115% [50 µM]

**Q.** How did the growth turn out when CC(=O)Nc1ccccc1-c1n[nH]c(=O)[nH]c1=O was run?
**A.** 115%

**Q.** How did the growth turn out when Cc1c(C(=O)Nc2nc(-c3ccccc3)cs2)nnn1-c1cccc2ccccc12 was run?
**A.** 69.1% [50 µM]

**Q.** For O=c1[nH]c(-c2ccncc2)nc2sc3c(c12)CCCCCC3, which growth is on record?
**A.** 106%

**Q.** With CC(C)OC1=C(Cl)C(=O)c2ccccc2C1=O as the molecule, how does the growth read?
**A.** 97.7%

**Q.** With O=c1nc(NO)[nH]c(=O)n1Cc1ccccc1 as the molecule, how does the growth read?
**A.** 128%

**Q.** Which growth does the source give for Fc1c[c-]c(-c2ccccn2)c(F)c1.Fc1c[c-]c(-c2ccccn2)c(F)c1.[Cl][Pt+].[Cl][Pt+].c1ccc([PH+](C[PH+](c2ccccc2)c2ccccc2)c2ccccc2)cc1 here?
**A.** -65.2% (active)

**Q.** How did the growth turn out when CCN1CCN(C(=S)SCC(=O)Nc2nc3ccc(OC)cc3s2)CC1 was run?
**A.** 112%

**Q.** With COc1ccc(-c2nc3sc(C)nn3c2-c2nc3cc(C)c(C)cc3[nH]2)cc1 as the molecule, how does the growth read?
**A.** 115%

**Q.** For O=C1NC(=O)C(CSc2ccccc2)(c2ccccc2)N1 (configuration not stated), which growth is on record?
**A.** 98%

**Q.** With O=C1c2ccccc2-c2nnc(-c3ccc(Br)cc3)cc21 as the molecule, how does the growth read?
**A.** 99.7%

**Q.** With CCCCCn1c(=N)n(CC(O)COc2cccc(C)c2)c2ccccc21 (configuration not stated) as the molecule, how does the growth read?
**A.** 87.2%

**Q.** Which growth does the source give for Cc1ccccc1-n1nnc(C(=O)Nc2ccc(-c3ccccc3)cn2)c1C here?
**A.** 40.2% [50 µM]

**Q.** With Nc1cccc2c(=S)c3ccccc3[nH]c12 as the molecule, how does the growth read?
**A.** 114%

**Q.** How did the growth turn out when COc1cc2cc(Oc3ccc(NC(=O)Nc4cccc(C(F)(F)F)c4)cc3)c(C)nc2cc1OCCN1CCCCC1 was run?
**A.** -74.9% (active)

**Q.** Which growth does the source give for CCC(=O)Nc1nnc(Cc2ccc(OC)c(OC)c2)s1 here?
**A.** 28.2%

**Q.** Which growth does the source give for CC(C)(C)[Si](C)(C)OC1[C@@H](COC(=O)NC(=O)CCl)O[C@@H](n2cnc3c(N)ncnc32)[C@H]1O[Si](C)(C)C(C)(C)C (some centres not stated) here?
**A.** 27.5%

**Q.** How did the growth turn out when Cc1ccccc1-n1nnc(C(=O)Nc2nc(-c3ccccc3)c(-c3ccccc3)s2)c1C was run?
**A.** 92.8% [50 µM]

**Q.** Which growth does the source give for Oc1ccc2ccccc2c1C1NN=C(c2ccccc2)S1 (configuration not stated) here?
**A.** 16.6%

From PubChem BioAssay (NCI)
